Measured values from PubChem BioAssay (NCATS).
Records with an inconclusive call do not appear. A call without a number means that no potency is given here. Activity calls are given as the source filed them. The call rests on the fitted dose curve; in most records, active means well fitted cell-killing curve with a large enough effect; inconclusive means small, poorly fitted or top-dose-only effect, or effect the other way; inactive means no such curve, though single readings can be large or run the other way.

test: Quantitative High-Throughput drug screen in 47 multiple myeloma cell lines against the NCATS MIPE library collection: Karpas620_DSMZ cell viability assay (AID 1918959); details: Karpas620 myeloma viability, CellTiter-Glo ATP luminescence, 48 h; series mostly up to 45.8 µM; further: nearly all actives have a fitted effect of over 30% in size
Text: PI: Beverly A. Mock Ph.D.
Laboratory of Cancer Biology and Genetics,
Center for Cancer Research, National Cancer Institute,
National Institute of Health, Bethesda, Maryland
Drug resistance and disease progression are common in multiple myeloma (MM) patients, underscoring the need for new therapeutic combinations. […] We hypothesized that effective combinations would reduce MYC expression and enhance p16 activity. […] These preclinical data identify potentially useful drug combinations for evaluation in drug-resistant MM and reveal potential mechanisms of combined drug sensitivity.
Described herein is the primary MIPE qHTS used to cherrypick compounds. Validated compounds were then further tested for potential synergistic activiy.
[1] Peat TJ, Gaikwad SM, Dubois W, Gyabaah-Kessie N, Zhang S, Gorjifard S, Phyo Z, Andres M, Hughitt VK, Simpson RM, Miller MA, Girvin AT, Taylor A, Williams D, D'Antonio N, Zhang Y, Rajagopalan A, Flietner E, Wilson K, Zhang X, Shinn P, Klumpp-Thomas C, McKnight C, Itkin Z, Chen L, Kazandijian D, Zhang J, Michalowski AM, Simmons JK, Keats J, Thomas CJ, Mock BA. Drug combinations identified by high-throughput screening promote cell cycle transition and upregulate Smad pathways in myeloma. Cancer Lett. 2023 Aug 1;568:216284. doi: 10.1016/j.canlet.2023.216284. Epub 2023 Jun 24. PMID: 37356470; PMCID: PMC10408729.
SEQUENCE No. (e.g., 1, 2, 3, etc.); […] (e.g., Cells, Incubation, Reagent, etc.); VALUE and DESCRIPTION.
1; Cells; 5 uL; white, solid bottom 1536-well Greiner assay plate.
2; Compounds; 23 nL; Kalypsis pin tool (Wako USA) equipped with a 1536-well pin head to transfer to the assay plates.
3; Incubation; 48 hours; 37C incubation.
4; Reagent;5uL; CellTiter Glo (Promega).
5; Detector; 425V; Luminescence; Viewlux PerkinElmer.
NOTES (numbers refer to Sequence numbers above)
1. The cell-based screening methods employed in this study were like those previously published. Briefly, the corresponding myeloma cell lines were screened in 1,536-well plates with 500 cells, 5-uL per well for inhibition of cell viability (assessed by measuring ATP levels with CellTiterGlo).
2. NCATS MIPE 4.0 library of approved and investigational drugs were added using the Kalypsis pin tool. Wells treated with DMSO only for 100% viability and media only wells for 0% viability were used as controls.
3. The assay plates were covered and incubated for 48 hours in a 37C, 5% CO2 incubator with controlled humidity.
4. After 48 hours, CellTilter-GloTM luminescent substrate mix (Promega) reagent was added to the assay plate and plates we incubated for 5 min at room temperature.
5. Signal was measured as median relative luminescence units on a ViewLux (PerkinElmer) multiplate reader.
[1] Heske CM, Davis MI, Baumgart JT, Wilson K, Gormally MV, Chen L, Zhang X, Ceribelli M, Duveau DY, Guha R, Ferrer M, Arnaldez FI, Ji J, Tran HL, Zhang Y, Mendoza A, Helman LJ, Thomas CJ. Matrix Screen Identifies Synergistic Combination of PARP Inhibitors and Nicotinamide Phosphoribosyltransferase (NAMPT) Inhibitors in Ewing Sarcoma. Clin Cancer Res. 2017 Dec 1;23(23):7301-7311. doi: 10.1158/1078-0432.CCR-17-1121. Epub 2017 Sep 12. PMID: 28899971; PMCID: PMC6636827.
Potency means the concentration at half of the fitted maximal effect.

| Compound | Potency |
| --- | --- |
| CC(=O)SCC(Cc1ccccc1)C(=O)NCC(=O)OCc1ccccc1 (stereo not given) | 1.66 µM (active) |
| CN(CC(=O)N(Cc1ccc(C2CCCCC2)cc1)c1ccc(C(=O)O)c(O)c1)S(=O)(=O)c1c(F)c(F)c(F)c(F)c1F | 2.96 µM (active) |
| N[C@H]1CN(c2c(F)cc3c(=O)c(C(=O)O)cn(C4C[C@@H]4F)c3c2Cl)CC12CC2 (stereo not given in full) | inactive |
| O=C1c2cccc(O)c2C(=O)c2c(O)cc(CO)cc21 | inactive |
| COc1cc(OC)cc(-c2ccc3ncc4ccc(=O)n(-c5ccc(N6CCNCC6)c(C(F)(F)F)c5)c4c3c2)c1 | 4.69 µM (active) |
| C=Cc1c(C)c2cc3nc(cc4[nH]c(cc5nc(cc1[nH]2)C(C)=C5CCC(=O)O)c(CCC(=O)OC)c4C)[C@@]1(C)C3=CC=C(C(=O)OC)[C@H]1C(=O)OC | 0.187 µM (active) |
| CC1(C)CC(O)CC(C)(C)N1[O] | inactive |
| CN1[C@H]2CC(OC(=O)[C@@H](CO)c3ccccc3)C[C@H]1[C@H]1O[C@H]12 (stereo not given in full) | inactive |
| CN(C)c1ccc(C(=O)NCCCCCCC(=O)NO)cc1 | 0.743 µM (active) |
| CC(Cc1ccc(O)c(O)c1)(NN)C(=O)O (stereo not given) | inactive |
| Oc1ccc([C@@H]2Oc3ccc(O)cc3[C@@H]3CCC[C@@H]32)cc1 | inactive |
| OCc1ccccc1O[C@@H]1O[C@H](CO)[C@H](O)[C@H](O)[C@H]1O | inactive |
| Cc1ccc2nc(NCCN)c3ncc(C)n3c2c1 | 11.8 µM (active) |
| COc1cccc2c1C(=O)c1c(O)c3c(c(O)c1C2=O)C[C@@](O)(C(=O)CO)C[C@@H]3O[C@H]1C[C@H](N)[C@H](OC2CCCCO2)[C@H](C)O1 (stereo not given in full) | inactive |
| c1cncc(CN2CCC(n3ncc4c(N5CCOCC5)nc(-c5ccc6[nH]ccc6c5)nc43)CC2)c1 | inactive |
| Cc1noc(-c2ccc(CSCCC(=O)O)cc2)c1NC(=O)OC(C)c1ccccc1Cl (stereo not given) | inactive |
| C[C@@H]1[C@H](C)CC[C@]2(C(=O)O)CC[C@]3(C)C(=CC[C@@H]4[C@@]5(C)C[C@@H](O)[C@H](O)[C@@](C)(CO)[C@H]5CC[C@]43C)[C@@H]12 | inactive |
| CC(C)N1[N]C(=C2C=c3cc(O)ccc3=N2)c2c(N)ncnc21 | 5.9 µM (active) |
| c1cc(N[C@@H]2CCNC2)nc(-c2cnc3ccc(-c4cn[nH]c4)cn23)c1 | 10.5 µM (active) |
| Cn1cc(C2=C(c3c4n(c5ccccc35)CCC(CN)C4)C(=O)NC2=O)c2ccccc21 (stereo not given) | 9.35 µM (active) |

| Compound | Potency |
| --- | --- |
| CC1(C)[C@H](O[C@H]2O[C@H](C(=O)O)[C@@H](O)[C@H](O)[C@H]2O[C@@H]2O[C@H](C(=O)O)[C@@H](O)[C@H](O)[C@H]2O)CC[C@@]2(C)[C@H]1CC[C@]1(C)[C@H]2C(=O)C=C2[C@H]3C[C@@](C)(C(=O)O)CC[C@]3(C)CC[C@]21C | inactive |
| N#CNC(=NCCCCCCOc1ccc(Cl)cc1)Nc1ccncc1 | 0.0019 µM (active) |
| C[C@@H]1C(=O)O[C@H]2CC34[C@H]5C[C@@H](C(C)(C)C)C36[C@H](OC(=O)[C@@H]6O)O[C@@]4(C(=O)O5)[C@]21O (stereo not given in full) | inactive |
| O=C(O)CCCCCC(=O)NN=C1CCCC1 | inactive |
| COc1ccc([C@@H]2CNC(=O)C2)cc1OC1CCCC1 | inactive |
| Cc1[nH]c(C=C2C(=O)Nc3ccccc32)c(C)c1CCC(=O)O | 18.7 µM (active) |
| COc1cc2c(cc1OC)[C@@H]1C(=O)c3ccc4c(c3O[C@@H]1CO2)C=CC(C)(C)O4 | 0.0332 µM (active) |
| C=CC(=O)N1CCc2ccc(-n3c(=O)ccc4cnc5ccc(-c6cnn(C)c6)cc5c43)cc21 | 3.72 µM (active) |
| O=C1NC(=O)[C@@H](c2cn3c4c(cccc24)CCC3)[C@H]1c1c[nH]c2ccccc12 | 0.0743 µM (active) |
| CCn1c(=O)c2c(nc(C=Cc3ccc(OC)c(OC)c3)n2C)n(CC)c1=O | inactive |
| O=C1NC(O)CCN1[C@@H]1O[C@H](CO)[C@H](O)[C@H]1O (stereo not given in full) | inactive |
| Cc1cn([C@@H]2O[C@H](CO)[C@@H](O)[C@H]2F)c(=O)[nH]c1=O | inactive |
| FC(F)(F)c1ccc(Nc2nc3ccc(Oc4ccnc(-c5ncc(C(F)(F)F)[nH]5)c4)cc3[nH]2)cc1 | 26.4 µM (active) |
| Nc1nc(=O)n([C@H]2C[C@H](O)[C@@H](CO)O2)cc1F | inactive |
| C=CC(=O)Nc1ccc2ncnc(Nc3ccc(OCc4cccc(F)c4)c(Cl)c3)c2c1 | 0.0418 µM (active) |
| CCc1cnn2c(NCc3ccc[n+]([O-])c3)cc(N3CCCC[C@@H]3CCO)nc12 | 0.0332 µM (active) |
| CCOC(=O)C=C[C@H](C[C@@H]1CCNC1=O)NC(=O)[C@@H](CC(=O)[C@@H](NC(=O)c1cc(C)on1)C(C)C)Cc1ccc(F)cc1 | inactive |
| COc1ccc(CCC(=O)c2c(O)cc(O[C@@H]3O[C@H](CO)[C@@H](O)[C@H](O)[C@@H]3O[C@@H]3O[C@@H](C)[C@H](O)[C@@H](O)[C@@H]3O)cc2O)cc1O | inactive |
| C[C@H](NC(=O)Cc1cc(F)cc(F)c1)C(=O)N[C@H](C(=O)OC(C)(C)C)c1ccccc1 | inactive |
| NC(=O)Nc1sc(-c2ccc(F)cc2)cc1C(N)=O | 1.48 µM (active) |
